The supplement of paper PMC6555819

Assays:
Experiment in all cases: PBM binding z-score (relative to random genomic background probes); higher = stronger binding; sequences stand for … in GC…GCGATTGACAGCGTAGAATGAAGG
[1] = tested on: RARb homodimer (NR concentration 270 nM)
In short: (§1)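 Binding z-scores take random background probes as their reference. They come from custom Agilent 4×180K protein-binding microarrays incubated 1 h with ligand-free nuclear receptor dimers, with antibodies against each partner (one per run) detecting binding. Scanned fluorescence was regression-normalized.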

[2] = tested on: RARg:RXRa (NR concentration 270 nM, RXRa partner concentration 90 nM)
In short: as §1

[3] = tested on: RARg homodimer (NR concentration 270 nM)
In short: as §1

[4] = tested on: RXRa DBDmut IVT, anti-RXR (DBD mutation: RXRa K156A/R161A, NR concentration 90 nM)
In short: as §1

[5] = tested on: RXRa homodimer (NR concentration 180 nM)
In short: as §1

[6] = tested on: THRa:RXRa (NR concentration 90 nM, RXRa partner concentration 90 nM)
In short: as §1

[7] = tested on: THRa homodimer (NR concentration 90 nM)
In short: as §1

[8] = tested on: VDR homodimer (NR concentration 270 nM)
In short: as §1

Row | Sequence | PBM binding z-score [1] | PBM binding z-score [2] | PBM binding z-score [3] | PBM binding z-score [4] | PBM binding z-score [5] | PBM binding z-score [6] | PBM binding z-score [7] | PBM binding z-score [8]
1 | CCTTACGGGTCACGAGGTTATAGCACGACGAGCG | 4.07 | 6.25 | 5.47 | 1.53 | 6.87 | 3.69 | 1.09 | 2.03
2 | CGAACTAGGTCAGAACCGGACAGTGAAGGATGAT | 1.76 | 2.4 | 3.3 | 0.258 | 1.12 | 1.72 | 0.00608 | -0.191
3 | TCATATAGGTAAAGATGAAAGTCGAACGATATGA | -0.846 | 0.547 | 0.586 | 0.337 | 0.56 | -0.225 | -1.11 | -0.391
4 | CGTAGCAGGCCAATCTGGGTCACTCAAGGCTTGA | 1.95 | 0.96 | 1.26 | 0.317 | 0.616 | 3.65 | 0.645 | -0.295
5 | AAAATGAGGTTATACGTAGATCAGGGAAGAAAGT | 0.619 | 1.88 | 1.14 | 1.93 | 2.37 | 2.24 | 0.727 | 1.13
6 | CCGACTGGGGCAGAAAGGTTACCATGCCATCCGG | 2.33 | 1.54 | 1.08 | -1.07 | 1.72 | 1.05 | -0.541 | -0.201
7 | TCCTGTAGATCAGCAGGTTAAGAAAGCTGGCCAA | -0.00726 | -0.0905 | -0.286 | 0.636 | 0.412 | 0.129 | -0.526 | -0.526
8 | TCTCGGAGGACACGAAAGGTAAGAGCTCGACATC | 0.782 | 0.65 | 1.6 | 0.729 | 0.0654 | 2 | 0.0945 | -0.863
9 | TCGGGTAGGTTAGTCGGGGCATTCAGCCAACATA | 1.24 | 0.503 | 0.704 | 0.58 | 0.0388 | 1.57 | 1.21 | 1.08
10 | AGTCAAAGCTCATCTAGGTAACGTAAGATATGCT | -0.617 | 0.0208 | 0.207 | -0.43 | 0.198 | 0.467 | -0.333 | -0.256
11 | ATAAGTAGGTTATCGGGTCATTCAGTTTGCGCAT | 3.12 | 3.44 | 2.43 | 1.57 | 3.55 | 3.29 | 2.93 | 4.49
12 | TCTAGGTGGTCACGGAGGTCACACACGACGGGTA | 4.44 | 5.09 | 5.12 | 0.895 | 4.95 | 3.62 | 2.2 | 3.08
13 | ATCTCTAGGTAAGACTCAGTTCAGCGAAGAACGC | 0.706 | 0.274 | 0.294 | 0.439 | 0.4 | 0.927 | 0.802 | 1.48
14 | AATACAGGTTCACTAGGCCAGAGTAGGTACGAAT | 1.25 | 1.84 | 1.4 | 4.16 | 2.15 | 1.12 | 0.232 | 4.64
15 | TCTCGGCGGACACGAAGGTCAGAGCTTTCCAGAG | 2.83 | 2.03 | 2.17 | 0.141 | 1.28 | 1.16 | -0.151 | 0.187
16 | CATGCAGGGTCAGCTAGGCCAGAGTAGGGACGGC | 3.19 | 4.53 | 5.06 | 1.71 | 4.75 | 3 | 0.624 | 1.16
17 | CCGACTGGGGCAAGGTTAGCATAACGCACAGCCA | 0.752 | 0.574 | 0.814 | -0.5 | 0.57 | 0.333 | -0.266 | -0.191
18 | CATAGCAGGCCAATCTGGGTCACTCAAGGCTTGA | 1.85 | 1.44 | 1.57 | -0.0976 | 1.09 | 3.69 | 0.366 | -0.0851
19 | CGTCCAAGGTCAGAGAAGTCAGTGAATGCCGAGT | 3.51 | 4.3 | 5.16 | 2.35 | 3.37 | 3.32 | 1.53 | 1.64

Row | Sequence | PBM binding z-score [1] | PBM binding z-score [2] | PBM binding z-score [3] | PBM binding z-score [4] | PBM binding z-score [5] | PBM binding z-score [6] | PBM binding z-score [7] | PBM binding z-score [8]
20 | TCGAGTAGGTTACGGGCATTCAGAATGGCGTCGA | 0.362 | 0.594 | 0.594 | -0.00223 | 0.855 | 0.116 | -0.913 | -0.716
21 | TCATATAGGTAAATGCTAGGTGAGAGTCCGATCT | 0.0117 | 0.257 | 0.032 | 1.03 | 0.42 | 0.935 | -0.108 | 0.216
22 | TATCGGAGGACACGAAGGTCAGAGCTTTCCAGAG | 3.47 | 3.17 | 3.73 | 0.00455 | 1.79 | 2.88 | 0.977 | 1.46
23 | GCTGCTAGGTCAACTGATGGTCAGGTAAAGCTCG | 3.83 | 5.13 | 5.23 | 1.6 | 3 | 3.27 | 1.76 | 0.0826
24 | ATCTCTAGGTAACCAAGTTCATTGAATGCCGAAC | 2.07 | 1.42 | 1.35 | 2.39 | 1.29 | 2.2 | 1.25 | 5.53
25 | GCTCGGAGGGCAAGGTCAGAGCTTTGTCCGTAGA | 3.27 | 3.7 | 3.86 | 0.857 | 2.93 | 2.76 | 0.825 | 0.967
26 | TCTGCTAGGTCAACGATGGTCAGCCAATCTGCTA | 3.23 | 4.3 | 5.2 | 1.06 | 2.55 | 3.16 | 0.561 | -0.316
27 | TCTTGTAGATCAAAGTTTAAGAAAGCCGAAGCCT | 0.469 | 0.16 | 0.307 | 1.22 | 0.561 | 0.0453 | -0.571 | -0.214
28 | ATACCAAGGTAATCGTGAGGTCGTTGATACTAAC | 1.44 | 1.55 | 0.586 | 0.482 | 1.2 | 3.27 | 2.64 | 3.08
29 | AGTCAAAGTTTAGGACGAGGTAACGTAAAGCACG | 0.774 | 0.936 | 1.26 | 0.5 | 0.477 | 2.59 | 1.51 | 0.0811
30 | ACTATCAGTTGAGACGAGGGCAACCGATAGGTTG | 1.12 | 0.732 | 0.78 | 0.39 | 0.625 | 2.59 | 0.179 | 0.822
31 | CCGACTGGGGCAAGATTACCATAACGCACAGCCA | 0.349 | 0.185 | 0.477 | -0.0134 | 0.0853 | -0.474 | -0.565 | -0.566
32 | AGACCGAGGGCAATGAGTTGATAGCACGGGTGGC | 0.894 | 0.934 | 1.36 | 1.31 | 0.545 | 0.481 | -0.368 | 3.16
33 | CGTCCAAGGTCATAGCAGGTCAGTGAAGACAGAT | 4.65 | 6.19 | 6.53 | 3.91 | 5.72 | 4.99 | 2.79 | 3.76
34 | CCGAGTAGGTTATGGGGCATCCAGGCAACGGTGA | 0.911 | 0.651 | 0.586 | -0.816 | 0.858 | 0.523 | 0.159 | -0.188
35 | ATCTCTAGGTAATCAAGTTCAGTGAATGCCGAAC | 1.24 | 0.838 | 0.72 | 0.825 | 0.439 | 1.26 | 0.487 | 2.59
36 | TCGAGTAGGTTAGGGGCATTGAGAATGGCGTCGA | 0.964 | 0.14 | 0.129 | 0.205 | 0.572 | 0.83 | 0.383 | 0.492
37 | ATCTCTAGGTAAAAGTTCAGTGGATCCCGAGGAT | 2.32 | 2.02 | 2.08 | 0.861 | 1.53 | 1.2 | 0.272 | 1.72
38 | TATACAGGGTCAAAGGCCTGAGTACGAATGTCGA | 3.17 | 5.49 | 4.87 | 2.89 | 6.3 | 3.28 | 0.678 | 3.41

Row | Sequence | PBM binding z-score [1] | PBM binding z-score [2] | PBM binding z-score [3] | PBM binding z-score [4] | PBM binding z-score [5] | PBM binding z-score [6] | PBM binding z-score [7] | PBM binding z-score [8]
39 | CGTCAAAGTTCAACTATGGTAACGTAAAGCACGC | 4.39 | 5.88 | 6.65 | 4.74 | 4.82 | 3.57 | 0.175 | 4.04
40 | ACTATTAGTTGAGACGAGGGCAGCCGATAGGTTG | 0.756 | 0.374 | 0.715 | 0.298 | 0.449 | 2.02 | 0.0606 | 0.189
41 | TCTTGTAGATCAATAGAGTTTAAGAAAGTGCGCT | 0.231 | 0.0376 | 0.187 | 0.774 | 0.274 | 0.289 | -0.976 | 0.914
42 | CGAACTAGCTCAGAACAGGACAGTGAAGGATGAT | -0.0575 | -0.313 | 0.137 | 0.021 | -0.191 | -0.173 | -0.29 | -0.0975
43 | AATACAGGGTCATCGTAGGACAGAGTACGCACAG | 3.3 | 5.62 | 5.18 | 3.38 | 6.61 | 4.82 | 1.71 | 4.11
44 | CCAGACAGGTGAAAGGTAACTGAGTCTGGTACGC | 0.792 | 1.55 | 0.856 | -0.0997 | 2.19 | 0.931 | -0.381 | -0.0816
45 | CATACAGGGTCAGCTAGGCCAGACTAGGGACGGC | 3.19 | 4.5 | 4.67 | 1.37 | 3.99 | 3.16 | 1.06 | 1.2
46 | CGAACTAGGGCAAGGACAGTGAATCTCCGCACGC | 0.945 | 0.544 | 1.17 | 0.123 | 0.145 | 1.09 | 0.786 | 0.0219
47 | TCATATAGGTAATACAGGTGAAAATCGGCATCTA | 0.328 | 0.729 | 0.82 | 1.8 | 1.72 | 0.836 | 0.391 | 0.435
48 | AGTCAAAGTTCACTAGGTAACGTACGATTCAGCT | 4.12 | 4.87 | 5.61 | 4.41 | 3.85 | 2.2 | 0.165 | 4
49 | TAGCCTAGGCCAGATCGGGCCAGTATACGCTATA | -0.577 | -0.451 | -0.0912 | -1.32 | -0.625 | 0.522 | -0.893 | -0.924
50 | AGTCAAGGTTCACTAGGTAACGTAAGATTCAGCT | 1.85 | 2.74 | 2.72 | 3.92 | 2.57 | 1.8 | 0.553 | 3.78
51 | CCTACTGGGCCAAAAAGGTGATTGATGCCGATAA | 0.483 | 0.0442 | 0.047 | -0.635 | -0.0112 | 0.0456 | -0.353 | -0.114
52 | CCTACTGGGGCATTCAGAGGTCATTGATCATATG | 4.07 | 5.17 | 3.71 | 0.683 | 3.72 | 3.43 | 1.19 | 3.38
53 | TATACAGGGACAAAGGCCAGAGTACGAATGTCGA | 1.4 | 1.29 | 1.58 | -0.217 | 0.385 | 0.949 | -0.0231 | 0.738
54 | GTACCAAGGTGAATAGGTCTTTGATGAGTAGGCG | 1.13 | 1.15 | 0.913 | 0.00774 | 0.832 | 1.3 | 0.641 | 0.178
55 | GCTAATTGGTCAGTAAAAGGTCACACACCGGTCG | 5.34 | 5.37 | 4.52 | 0.816 | 5.27 | 3.88 | 2.1 | 2.14
56 | ATCTATAGGTAAAGTTCAGTGAAAGATCGATAGA | 2.35 | 2.02 | 2.38 | 1.21 | 1.51 | 0.707 | -0.456 | 1.95
